Experimental findings from PubChem BioAssay (NCI) are described below.

Holding throughout (experiment): NCI-60 one-dose screen, 48 h (100 = growth as untreated, 0 = no growth, -100 = all killed)
Holding throughout (conditions): 10 µM unless noted

The test system of test [1] is NCI-H23 lung.
Test [2] deals with NCI-H226 lung.
Test [3] relates to NCI-H322M lung.
For test [4], the system named is HOP-62 NSCLC.
Test [5] concerns NCI-H460 lung.
The test system of test [6] is NCI-H522 lung.
Test [7] relates to A549/ATCC NSCLC.
Test [8] has as its system 786-0 renal.
Test [9] relates to COLO 205 colon.
In test [10] the test system is DU-145 prostate.
Test [11] has as its system K-562 leukemia.
Test [12] relates to MALME-3M melanoma.
Test [13] concerns MDA-MB-231 breast.
The test system of test [14] is RXF 393 renal.
Test [15] has as its system SF-268 CNS.
The subject of test [16] is SF-295 CNS.
Test [17] deals with SF-539 CNS.
Test [18] concerns UACC-257 melanoma.
Test [19] concerns M14 melanoma.
In test [20] the test system is HCT-15 colon.

The panel holds about 83,000 compounds, 20% with a hit somewhere; the sample as a whole holds those more often.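 The test compound was applied at a single concentration to cells in 96-well plates for 48 hours, and percent growth was recorded.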 Values without a mark were called inactive. Activity calls are given as the source filed them. The calls were made as follows: active = growth percent below 10; inactive = the rest.

As to `COc1ccc(-c2cncn2-c2ccc(-c3nc4cc(OC)c(OC)c(OC)c4s3)cc2)cc1N`, the growth in test [1] is 72.9%; in test [2] it was 64.5%; in [3] it was 84.1%; in [4], 101%; in [5], 51.4%; in test [6] it was 46%. The growth in test [7] is 47.9%; in test [8] it was 55.2%; in test [9], 46.2%; in [10], 92.6%; in test [11], 41%; in test [12], 57.9%. Besides, the growth in [13] was 76.4%; in [14] it was 75.8%; in [15] it was 93.1%; in [16] it was 50%; in [17], 87.8%; in test [18], 71.6%. Further, the growth was 46.5% in [19] and 42.1% in test [20].

With `O=C(Cn1ccnc1)NC(c1ccccc1)c1ccccc1`, the growth in test [1] is 94.8%; in test [2] it was 100%; in [3], 98.7%; in test [4], 96%; in test [5], 103%; in test [6], 93.2%. In addition, the growth in [7] was 105%; in test [8], 103%; in [9] it was 109%; in test [10], 112%; in test [11], 98.6%; in [12], 104%. Also, the growth was 99.6% in test [13]; 104% in [14]; 97.7% in [15]; 97.6% in test [16]; 86.2% in test [17]; 104% in test [18]. The results for the growth in test [19] and in test [20] were 102% and 101%, respectively.

Regarding `COc1ccc2c(c1)C(=O)c1c-2c(OCCCN(C)C)nc2cc(Br)ccc12`, the growth is 75.5% in [1]; 57.2% in test [2]; 80.7% in [3]; 68% in test [4]; 36.2% in test [5]; 61.6% in test [6]. Moreover, the growth in [7] was 24.6%; in test [8], 77.2%; in test [9], 64.6%; in [10], 78.5%; in test [11], 53.1%; in [12], 69.8%. Further, the growth in [13] was 49.9%; in test [14], 43.7%; in test [15], 69%; in [16], 93.9%; in test [17], 67.6%; in test [18] it was 108%. The values for the growth in test [19] and in test [20] were 91.8% and -31.3% (active), respectively.

On to `O=C(OC[C@H]1O[C@H](OC(=O)c2cc(O)c(O)c(OC(=O)c3cc(O)c(O)c(O)c3)c2)[C@H](OC(=O)c2cc(O)c(O)c(OC(=O)c3cc(O)c(O)c(O)c3)c2)[C@@H](OC(=O)c2cc(O)c(O)c(OC(=O)c3cc(O)c(O)c(O)c3)c2)[C@@H]1OC(=O)c1cc(O)c(O)c(OC(=O)c2cc(O)c(O)c(O)c2)c1)c1cc(O)c(O)c(OC(=O)c2cc(O)c(O)c(O)c2)c1`, for which the growth in [1] was 19%; in test [2] it was 7.2% (active); in test [3], 19.3%; in test [4] it was 46.2%; in test [5], 11.6%; in test [6] it was -11% (active). Further, the growth was 34% in test [7]; 18.5% in test [8]; 55.1% in test [9]; 30.3% in [10]; 31.5% in [11]; 49% in [12]. Moreover, the growth is 23.5% in [13]; -12.7% (active) in [14]; 27.2% in test [15]; 9.95% (active) in [16]; 29.3% in test [17]; 60.2% in test [18]. In addition, the growth in test [19] is 17.6%; in test [20], 28.6%.

Consider `O=C(CCc1nnc(SCc2ccccc2)s1)c1nc2ccccc2[nH]1`, for which the growth in test [1] was 96.4%; in [2], 102%; in [3], 92.9%; in [4], 105%; in [5] it was 105%; in test [6], 84.4%. The growth is 86.3% in test [7]; 91.2% in test [8]; 117% in test [9]; 107% in test [10]; 80.2% in test [11]; 83.8% in test [12]. For the same molecule, the growth is 77.9% in [13]; 108% in test [14]; 100% in test [15]; 92.1% in [16]; 109% in test [17]; 111% in [18]. Further, the figures for the growth in [19] and in test [20] were 108% and 81%, respectively.

Regarding `CCN1C2=C(SC(=S)C1=C1SC(C(=O)OC)=C(C(=O)OC)S1)SC(=Nc1ccc(OC)cc1)C2=O`, the growth is -42.5% (active) in test [1]; -66.7% (active) in [2]; 48.4% in test [3]; -13.7% (active) in [4]; -47.5% (active) in [5]; -15.2% (active) in test [6]. Moreover, the growth in test [7] was 17.7%; in [8] it was -64.6% (active); in test [9] it was -3.6% (active); in test [10] it was -46.1% (active); in test [11] it was 7.47% (active); in [12], -28% (active). The growth in test [13] is 4.53% (active); in test [14], -87.7% (active); in test [15] it was 1.48% (active); in test [16] it was 2.33% (active); in test [17], -24.1% (active); in test [18], -55.1% (active). In addition, the values for the growth in test [19] and in test [20] were -54.7% (active) and -20.7% (active), respectively.

On to `CCOC(=O)C1=C(COCCN)NC(C)=C(C(=O)OC)C1c1ccccc1Cl` (stereo not given), for which the growth in test [1] is 83.7%; in test [2], 91.9%; in test [3], 80.3%; in test [4] it was 89.7%; in [5] it was 60.3%; in test [6], 73.3%. The growth in test [7] was 71.8%; in [8] it was 70.1%; in [9], -51.9% (active); in test [10] it was 98.6%; in test [11], 59.1%; in [12], 74%. Moreover, the growth is 17.4% in test [13]; 50.9% in [14]; 87% in [15]; 96.2% in test [16]; 92.9% in test [17]; 59% in test [18]. Besides, the growth was 48.6% in test [19] and 64.6% in [20].
